This is a sample that favours compounds with a hit; in the whole collection about 4.1% have one here.
tim10-1 inh: growth inhibitors of tim10-1 mutant yeast, primary screen, luminescence, uHTS | S. cerevisiae tim10-1 ts strain growth, BacTiter-Glo, 24 h | inhibition, % at 20 µM | hit rate 2.2% among 330,000;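 active = inhibition of at least 40%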;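 also: mutant grown at 25 °C; 0% = DMSO wells with yeast and 100% = wells holding no yeast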
NALP3 yeast inh: NALP3 inflammasome inhibitors in reconstituted yeast, primary screen, luminescence, uHTS | Yeast reconstituted NLRP3/ASC/caspase-1, beta-gal luminescence, 24 h | inhibition, % at 10 µM | hit rate 0.39% among 330,000;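 active = inhibition of 50% or more; inactive = inhibition below 50%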;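 also: plate controls were induced DMSO wells for no effect and uninduced yeast grown without galactose for full effect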
tim23-1 inh: growth inhibitors of tim23-1 mutant yeast, primary screen, luminescence, uHTS; inhibition, % at 20 µM; AID 463212, 2010; S. cerevisiae tim23-1 growth, BacTiter-Glo luminescence, 24 h; hit rate 1.3% among 330,000;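 active = growth inhibition of the mutant yeast at or above 50%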;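 also: temperature-sensitive mutant grown at 25 °C; plate controls were DMSO-treated mutant yeast for no effect and medium wells lacking yeast for full effect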
PfHsp90 set2: growth inhibition of PfHsp90-expressing yeast, primary screen, antimalarial PfHsp90 inhibitor project, S. cerevisiae, BacTiter-Glo luminescence, single point, set 2; hit rate 0.32% among 310,000; inhibition, % at 9.4 µM; BacTiter-Glo ATP, 48 h; yeast lacking PDR1 and PDR3 efflux regulators;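 active = every replicate shows inhibition above about 80%, whatever the replicate mean, limit read from the data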;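 also: 0% = DMSO neutral controls and 100% = 20 µM radicicol positive controls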
NALP1 inh: NALP1 inflammasome inhibitors in reconstituted yeast, colorimetric, S. cerevisiae, triplicate retest. S. cerevisiae NALP1/ASC/caspase-1 growth, X-gal OD620, 72 h. hit rate 0.61% among 280,000. inhibition, % at 10 µM. AID 2071, 2009; in the data active = inhibition mostly above about 24%, no sharp cut-off; inactive = mostly below about 32%
TIM10 inh: growth inhibitors of isogenic TIM10 control yeast, primary screen, counter-screen for tim10-1 yeast inhibitor project, luminescence, uHTS; hit rate 1.4% among 330,000; inhibition, % at 10 µM; S. cerevisiae TIM10 strain growth, BacTiter-Glo luminescence, 24 h; AID 463195, 2010;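 active = inhibition of 40% or more at the single tested concentration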;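 also: wild-type TIM10 isogenic control strain grown at permissive 25 °C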
TIM10 conf: growth inhibitors of wild-type TIM10 yeast, confirmation, counter-screen for tim10-1 synthetic lethality project, single concentration, luminescence, S. cerevisiae; hit rate 63% among 4,600; inhibition, % at 10 µM; S. cerevisiae tim10 strain growth, BacTiter-Glo luminescence, 24 h; shares compounds with TIM10 inh; AID 463215, 2010;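 active = inhibition of yeast growth at or above a set limit in either of two replicates at 10 µM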;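 also: this counterscreen used the strain with wild-type TIM10; 0% = yeast with DMSO and 100% = medium wells lacking yeast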
* marks the source's active call; other numbers are inactive results; x = no result given.

SMILES	tim10-1 inh	NALP3 yeast inh	tim23-1 inh	PfHsp90 set2	NALP1 inh	TIM10 inh	TIM10 conf
O=C(C#Cc1cccc([N+](=O)[O-])c1)c1ccccc1	29	-49	-20	137*	-10	80*	83*
c1ccc2c(c1)c1ccccc1n1c(-c3ccc4c(c3)OCO4)nnc21	37	24	42	-28	-12	68*	8
Cc1cc(OCc2cccc(S(=O)(=O)N3CCOCC3)c2)ccc1Cl	19	-31	35	-2	x	50*	26
O=C(Nc1ccc(Oc2cccnc2)cc1)C1CCN(Cc2ccc(F)cc2)CC1	29	25	4	7	15	0	x
Cc1nc(CS(=O)(=O)c2ccccn2)sc1C(=O)NNC(=O)c1ccccc1	4	-8	8	-20	x	15	x
COc1cc(NC(=O)CSc2cc(C)c3cc(C)cc(C)c3n2)c(C(=O)O)cc1OC	10	-9	40	7	x	45*	18*
CC(CCc1ccccc1)NS(=O)(=O)c1ccccc1F (stereo not given)	-3	27	22	4	7	-14	x
CN(CC(=O)OCC(N)=O)S(=O)(=O)c1ccc(Cl)cc1	8	-6	4	-20	-10	40*	0
COC(=O)Cc1ccc(NC(=S)NCCSc2ccc(C)cc2)cc1	39	24	13	8	13	55*	35*
Cc1nc(Nc2ccc3c(c2)OCCO3)c2oc3ccccc3c2n1	31	17	38	8	17	40*	21
COc1ccc(/C(C)=N/NC(=O)CNC(=O)c2ccncc2)c(OC)c1	10	13	8	-7	17	-5	x
CC(C)c1ccc(S(=O)(=O)N2CCN(C(=S)NCc3ccco3)CC2)cc1	40	13	40	-25	1	49*	-32
Cc1cc(CC(C)C)n(-c2nc3ccccc3c(=O)n2OCc2ccccc2)n1	34	0	38	x	16	40*	37*
Cc1ccccc1C1=N/C(=C/c2cccs2)C(=O)O1	31	5	17	x	8	51*	15
Cc1noc(C)c1S(=O)(=O)N(C)C[C@H]1Oc2ccc(NC(=O)Cc3ccccc3)cc2C(=O)N([C@H](C)CO)C[C@@H]1C	11	-1	10	1	x	2	x
C=CCOc1ccc(C2C(C(=O)c3ccc(C)o3)=C(O)C(=O)N2Cc2cccnc2)cc1 (stereo not given)	9	-1	6	16	5	-12	x
COc1ccc(-c2[nH]n(-c3ccc([N+](=O)[O-])cc3)c(=O)c2C=NCc2ccncc2)cc1	36	9	33	22	17	43*	7
CSc1ccc(S(=O)(=O)N(CC(=O)NN=C2CCN(C)CC2)c2ccc(C)cc2)cc1	12	9	19	20	-8	11	x
Cc1ccc(OCCSc2nc3ccccc3n2CCC(=O)O)cc1	8	11	17	5	-20	-4	x
COc1ccccc1C(=O)Oc1ccccc1C(=O)Nc1ccccc1	7	26	49	3	-5	41*	31
Cc1ccc(CCNC(=O)C2CCN(S(=O)(=O)c3ccc4c(c3)NC(=O)CO4)CC2)cc1	8	9	-2	-16	-9	-2	x
O=C(NC1CCCC(C(F)(F)F)C1)c1ccc([N+](=O)[O-])o1 (stereo not given)	31	16	45	7	x	33	x
O=S(=O)(CCN1CCCCC1)Oc1ccc(Cl)cc1Cl	37	12	41	5	18	50*	27
Cc1ccc2c(c1)c1nc3ccccc3nc1n2CCN1CCOCC1	15	22	6	7	2	48*	23
CCCC(=O)Nc1ccc(NC(=O)c2cccs2)cn1	-15	-3	19	-11	-12	40*	-1
SMILES	tim10-1 inh	NALP3 yeast inh	tim23-1 inh	PfHsp90 set2	NALP1 inh	TIM10 inh	TIM10 conf
Cc1ccc(NC(=O)CN(C)C(=O)COc2c(Cl)cc(Cl)c3ccc(C)nc23)cc1	34	-12	47	2	24	40*	-1
CCOC(=O)Nc1cccc(OCC(=O)Nc2ccc3c(c2)CCC3)c1	-25	32	29	x	x	49*	3
COc1ccc(NC(=O)CN(C)C(=O)c2ccc3c(c2)OCCO3)cc1	-23	4	-20	3	x	-3	x
Brc1ccc(-c2ccc(CNCc3ccccn3)o2)cc1	5	19	11	7	-21	69*	23
Cc1ccc(NC(=O)NCC2CC2(Cl)Cl)cc1 (stereo not given)	-16	23	4	43	19	-23	x
CN(Cc1cc(Cl)cc(Cl)c1)CC(C(=O)c1ccccc1)c1ccccc1 (stereo not given)	x	x	x	-71	x	x	x
CCCCc1nnc(NC(=O)Cc2ccc(S(=O)(=O)N3CCOCC3)s2)s1	6	6	4	-4	x	-7	x
O=C(CNC(=O)C1CCCCC1)Nc1cc(Cl)cc(Cl)c1	15	11	4	-137	25	41*	8
Cc1ccc(CN2CCN(/N=C\C(Br)=C\c3ccccc3)CC2)cc1	38	18	22	14	8	44*	23
COc1ccc(N=Cc2nc(-c3ccccc3)oc2OC(=O)c2ccccc2)cc1	40	25	43	3	43	50*	32*
COc1ccc(CCC(=O)NNC(=O)c2ccccn2)cc1OC	1	17	10	-7	x	-6	x
CN(CC(=O)Nc1ccccc1Cl)C(=O)c1cccc(S(=O)(=O)N2CCN(Cc3ccccc3)CC2)c1	23	9	13	22	x	13	x
O=C(NC1CCc2ccccc21)c1cc(COc2ccc(F)cc2Cl)on1 (stereo not given)	12	10	15	17	1	68*	-1
C[C@]12CCC(=O)CC1CCC1C2CC[C@@]2(C)C1CC[C@@]21CCO1 (stereo not given in full)	28	41	32	-4	11	-8	x
Cc1ccc(S(N)(=O)=O)cc1NC(=O)c1ccc2c3c(cccc13)CC2	-5	19	1	-2	-6	-4	x

Compound activity deposited in PubChem BioAssay by several laboratories.
